Assay results: PubChem BioAssay (Tox21)
Inconclusive results are not listed. Calls of active or inactive are those of the source. Unless noted, the call rests on the fitted dose curve; in most records, active means well fitted curve in the direction sought with a large enough effect in the repeat runs; inconclusive means weak or mixed curves; inactive means no such curve, though single readings can be large; an effect the other way counts as inactive or inconclusive.

Columns and labels:
[1] = qHTS assay to identify small molecule agonists of the androgen receptor (AR) signaling pathway in the presence of an antagonist - cell viability counter screen (AID 1259379); further: nearly all actives have a fitted effect of over 25% in size; further: potency means the concentration at half of the fitted maximal effect; on activity change, negative = cytotoxicity: series mostly up to about 92 µM
Outline: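 MDA-kb2 human breast carcinoma cells (stable MMTV-luciferase, AR/GR responsive) were seeded 3,000 cells/well, pre-incubated 5 hr at 37C without CO2, then given 3.0uM nilutamide and compounds at 15 concentrations for 16 hr. Viability was read by CellTiter-Fluor fluorescence.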

[2] = qHTS assay to identify small molecule agonists of the estrogen receptor beta (ER-beta) signaling pathway - cell viability counter screen (AID 1259380); further: nearly all actives have a fitted effect of over 30% in size; further: potency means the concentration at half of the fitted maximal effect
Outline: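 ER-beta-UAS-bla HEK293T cells in medium with 2% charcoal-stripped FBS were preincubated 6 hr at 37C, dosed with compound in DMSO for 16 hr, then after the bla read, CellTiter-Glo was added for 30 min at room temperature; luminescence recorded.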

[3] = qHTS assay to identify small molecule antagonists of the estrogen receptor beta (ER-beta) signaling pathway - cell viability counter screen (AID 1259382); further: nearly all actives have a fitted effect of over 55% in size; further: potency means the concentration at half of the fitted maximal effect;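 on activity change, negative = cytotoxicity: HEK293T cells carrying ER-beta-UAS-bla reporter stimulated with estradiol; series mostly up to about 92 µM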
Outline: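 ER-beta-UAS-bla HEK293T cells (2,000/well, 2% charcoal-stripped FBS) were pre-incubated 6 hr at 37C, then given compound plus 1nM final 17-beta-estradiol for 16 hr. Viability was read in the same wells by CellTiter-Glo luminescence after 30 min at room temperature.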

[4] = target: Estrogen receptor (Homo sapiens) (UniProt P03372); assay: qHTS assay to identify small molecule agonists of the estrogen receptor alpha (ER-alpha) signaling pathway in the presence of an antagonist (AID 1259383; calls by dose curve; further: top concentration of the series differs between compounds; nearly all actives have a fitted effect of over 15% in size)
Outline: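 VM7Luc4E2 cells (endogenous full-length ER-alpha, 4×ERE-luciferase) were precultured 5 days in phenol red-free medium with 10% charcoal-stripped FBS, given 10.0nM ICI-182,780 (final), then treated with compounds at 15 concentrations for 22hr at 37C; luminescence read with ONE-Glo.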

[5] = qHTS assay to identify small molecule agonists or antagonists of the thyroid stimulating hormone receptor (TSHR) signaling pathway - wild type cell line counter screen (AID 1259384; calls by dose curve)
Outline: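 Wild-type HEK293 cells were plated 18 h at 37 C/5% CO2, pin-dosed with compound plus Ro20-1724 medium, held 30 min at room temperature, then given cAMP-d2 and anti-cAMP-cryptate; fluorescence was read after 1 h. Fifteen concentrations, triplicate.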

[6] = target: Thyrotropin receptor (Homo sapiens) (UniProt P16473); assay: qHTS assay to identify small molecule antagonists of the thyroid stimulating hormone receptor (TSHR) signaling pathway (AID 1259385; calls by dose curve; further: nearly all actives have a fitted effect of over 20% in size)
Outline: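 TSHR-HEK293 cells were plated and held 18 h at 37C/5% CO2, then given compound plus Ro20-1724 and stimulated with TSH at 1.5 ng/mL final. After 30 min at room temperature, cAMP was detected with cAMP-d2/anti-cAMP-cryptate (1 h) by fluorescence.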

[7] = qHTS assay to identify small molecule agonists of the estrogen receptor alpha (ER-alpha) signaling pathway in the presence of an antagonist - cell viability counter screen (AID 1259386);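 further: cells exposed to compounds for 22 h at 37 °C before the viability read; nearly all actives have a fitted effect of over 30% in size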; further: potency means the concentration at half of the fitted maximal effect; on activity change, negative = cytotoxicity: series mostly up to about 92 µM
Outline: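 VM7Luc4E2 cells (endogenous full-length ER-alpha, 4×ERE-luciferase) were held 5 days in phenol red-free medium with 10% charcoal-stripped FBS, plated, then given 10.0nM ICI-182,780 and compounds at 15 concentrations for 22hr at 37C; viability read by CellTiter-Fluor fluorescence.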

[8] = qHTS assay to identify small molecule antagonists of the progesterone receptor (PR) signaling pathway - cell viability counter screen (AID 1346798); further: nearly all actives have a fitted effect of over 50% in size; further: potency means the concentration at half of the fitted maximal effect; on activity change, negative = cytotoxicity: series mostly up to about 92 µM
Outline: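 PR-UAS-bla HEK293T cells in medium with 2% charcoal-stripped FBS were treated with compounds plus R5020 for 16 hr at 37C. Cell viability was then read by CellTiter-Glo luminescence after 30 min at room temperature in the same wells.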

[9] = qHTS assay to identify small molecule antagonists of the TGF-beta/Smad signaling pathway - cell viability counter screen (AID 1346824); further: nearly all actives have a fitted effect of over 50% in size; further: potency means the concentration at half of the fitted maximal effect
Outline: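 SBE-bla HEK 293T cells were plated overnight at 37 C, then given compounds in DMSO plus TGF-beta1 (added as 0.25 ng/mL solution) for 5 hr. After the bla read, CellTiter-Glo was added to the same wells and luminescence read after 30 min at room temperature.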

[10] = Human pregnane X receptor (PXR) small molecule agonists, qHTS cell viability counter screen (AID 1346977); further: nearly all actives have a fitted effect of over 50% in size; further: potency means the concentration at half of the fitted maximal effect
Outline: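 PXR-Luc HepG2 cells in medium with 5% charcoal-stripped FBS were pre-incubated 5hr, then exposed to compounds for 24hr at 37C. Viability was read in the same wells by CellTiter-Fluor fluorescence, reagent added after 23hr with a 1hr incubation.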

[11] = qHTS assay to identify small molecule agonists of the progesterone receptor (PR) signaling pathway - cell viability counter screen (AID 1346799; calls by dose curve; further: nearly all actives have a fitted effect of over 45% in size; further: potency means the concentration at half of the fitted maximal effect)
Outline: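 PR-UAS-bla HEK293T cells, 3,000 per well in medium with 2% charcoal-stripped FBS, were preincubated 6 hr at 37C, then exposed to compounds for 16 hr; viability was read as CellTiter-Glo luminescence after 30 min at room temperature.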

[12] = qHTS assay to identify small molecule agonists of the TGF-beta/Smad signaling pathway - cell viability counter screen (AID 1346829); further: nearly all actives have a fitted effect of over 45% in size; further: potency means the concentration at half of the fitted maximal effect; on activity change, negative = cytotoxicity: top concentration of the series differs between compounds
Outline: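 CellTiter-Glo luminescence readout; SBE-bla HEK 293T cells, overnight plating, compound 5 hr at 37 C/5% CO2, then bla substrate 2 hr RT, then CellTiter-Glo 30 min RT.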

[13] = target: Progesterone receptor (Homo sapiens) (UniProt P06401); assay: qHTS assay to identify small molecule agonists of the progesterone receptor (PR) signaling pathway (AID 1346784; calls by dose curve; further: nearly all actives have a fitted effect of over 30% in size)
Outline: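 PR-UAS-bla HEK 293T cells carrying a UAS-driven beta-lactamase reporter were seeded in medium with 2% charcoal-stripped FBS, preincubated 6 hr at 37C, then exposed to compounds in DMSO for 16 hr; agonism was read by LiveBLAzer B/G FRET fluorescence.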

[14] = target: Progesterone receptor (Homo sapiens) (UniProt P06401); assay: qHTS assay to identify small molecule antagonists of the progesterone receptor (PR) signaling pathway (AID 1346795; active means well fitted inhibition curve with a large enough effect in the signal ratio in the repeat runs, not every such curve was filed as active; the % refers to the signal ratio)
Outline: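 PR-UAS-bla HEK293T cells carrying a UAS-driven beta-lactamase reporter were plated in medium with 2% charcoal-stripped FBS and rested 6 hr at 37C. Compounds were added with 1 nM R5020 (final) for 16 hr, then FRET substrate loaded 2 hr at room temperature.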

[15] = qHTS assay to identify small molecule agonists of the TGF-beta/Smad signaling pathway (AID 1346859; active means well fitted activation curve with a large enough effect in the signal ratio in the repeat runs, not every such curve was filed as active; the % refers to the signal ratio; further: series mostly up to about 77 µM)
Outline: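 HEK 293T cells stably carrying a beta-lactamase reporter driven by the Smad binding element were seeded overnight, exposed to DMSO-dissolved compounds for 5 hr at 37 C, 5% CO2, then loaded with FRET substrate for 2 hr at room temperature.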

[16] = target: Thyrotropin-releasing hormone receptor (Homo sapiens) (UniProt P34981); assay: qHTS assay to identify small molecule antagonists of the thyrotropin-releasing hormone receptor (TRHR) signaling pathway (AID 1346877; active means well fitted inhibition curve with a large enough effect in the repeat runs, not every such curve was filed as active; further: series mostly up to about 51 µM)
Outline: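 TRHR-expressing HEK293 cells were seeded, cultured 18 h at 37 °C, then loaded with calcium dye for 2 h. Compounds were pre-incubated 5 min at room temperature before 1 nM TRH (final) was added, and kinetic fluorescence was recorded for 3 min.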

[17] = target: Thyrotropin-releasing hormone receptor (Homo sapiens) (UniProt P34981); assay: qHTS assay to identify small molecule agonists of the thyrotropin-releasing hormone receptor (TRHR) signaling pathway (AID 1346891; calls by dose curve; further: series mostly up to about 58 µM)
Outline: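 TRHR-expressing HEK293 cells were plated 18 h at 37 °C/5% CO2, loaded with calcium dye 2 h at 37 °C, then given compound in DMSO; fluorescence was read kinetically for 3 min at 1 s intervals.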

[18] = Caspase-3/7 induction in HepG2 cells by small molecules, qHTS assay (AID 1346978); further: nearly all actives have a fitted effect of over 15% in size
Outline: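 Wild-type HepG2 cells (2,000/well) were settled 5 h at 37 C, 5% CO2, then exposed to compounds in DMSO for 17 h. Caspase-3/7 activity was read by luminescence 30 min after adding Caspase-Glo 3/7 reagent at room temperature.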

[19] = target: Androgen receptor (Homo sapiens) (UniProt P10275); assay: qHTS assay to identify small molecule agonists of the androgen receptor (AR) signaling pathway in the presence of an antagonist (AID 1259381; calls by dose curve; further: nearly all actives have a fitted effect of over 15% in size)
Outline: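 MDA-kb2 human breast carcinoma cells carrying an MMTV-luciferase reporter (AR- and GR-responsive) were treated with compounds at 15 concentrations plus 3.0uM final nilutamide for 16hr at 37C without CO2; luminescence was read after ONE-Glo addition.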
On the % scale 0 is the no-effect control and ±100 the full control effect.

Sequence of Androgen receptor (Homo sapiens) (P10275 whole entry, looked up): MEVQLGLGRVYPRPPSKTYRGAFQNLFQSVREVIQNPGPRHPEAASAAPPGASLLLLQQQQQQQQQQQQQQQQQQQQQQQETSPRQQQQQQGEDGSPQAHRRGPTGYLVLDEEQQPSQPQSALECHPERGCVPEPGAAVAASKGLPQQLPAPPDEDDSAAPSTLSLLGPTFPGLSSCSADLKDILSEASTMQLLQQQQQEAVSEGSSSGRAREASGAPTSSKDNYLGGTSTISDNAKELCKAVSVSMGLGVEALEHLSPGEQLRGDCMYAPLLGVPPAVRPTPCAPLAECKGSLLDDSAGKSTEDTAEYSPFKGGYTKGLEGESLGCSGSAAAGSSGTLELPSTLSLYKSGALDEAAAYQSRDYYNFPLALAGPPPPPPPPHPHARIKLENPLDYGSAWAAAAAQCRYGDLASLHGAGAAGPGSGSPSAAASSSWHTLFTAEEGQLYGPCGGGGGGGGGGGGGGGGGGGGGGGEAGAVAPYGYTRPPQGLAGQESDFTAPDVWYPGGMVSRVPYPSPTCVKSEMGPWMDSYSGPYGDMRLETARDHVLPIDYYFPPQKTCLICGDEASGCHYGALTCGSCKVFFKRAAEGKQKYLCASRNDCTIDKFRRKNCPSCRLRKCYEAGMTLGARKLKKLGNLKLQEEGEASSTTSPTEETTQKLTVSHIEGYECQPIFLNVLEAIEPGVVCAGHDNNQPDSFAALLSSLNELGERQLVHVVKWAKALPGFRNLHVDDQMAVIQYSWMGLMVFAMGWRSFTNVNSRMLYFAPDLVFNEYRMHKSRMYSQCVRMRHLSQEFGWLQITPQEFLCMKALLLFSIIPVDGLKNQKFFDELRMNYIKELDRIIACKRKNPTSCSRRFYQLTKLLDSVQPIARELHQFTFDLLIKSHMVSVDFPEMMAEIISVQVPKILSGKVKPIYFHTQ
Sequence of Progesterone receptor (Homo sapiens) (P06401 whole entry, looked up): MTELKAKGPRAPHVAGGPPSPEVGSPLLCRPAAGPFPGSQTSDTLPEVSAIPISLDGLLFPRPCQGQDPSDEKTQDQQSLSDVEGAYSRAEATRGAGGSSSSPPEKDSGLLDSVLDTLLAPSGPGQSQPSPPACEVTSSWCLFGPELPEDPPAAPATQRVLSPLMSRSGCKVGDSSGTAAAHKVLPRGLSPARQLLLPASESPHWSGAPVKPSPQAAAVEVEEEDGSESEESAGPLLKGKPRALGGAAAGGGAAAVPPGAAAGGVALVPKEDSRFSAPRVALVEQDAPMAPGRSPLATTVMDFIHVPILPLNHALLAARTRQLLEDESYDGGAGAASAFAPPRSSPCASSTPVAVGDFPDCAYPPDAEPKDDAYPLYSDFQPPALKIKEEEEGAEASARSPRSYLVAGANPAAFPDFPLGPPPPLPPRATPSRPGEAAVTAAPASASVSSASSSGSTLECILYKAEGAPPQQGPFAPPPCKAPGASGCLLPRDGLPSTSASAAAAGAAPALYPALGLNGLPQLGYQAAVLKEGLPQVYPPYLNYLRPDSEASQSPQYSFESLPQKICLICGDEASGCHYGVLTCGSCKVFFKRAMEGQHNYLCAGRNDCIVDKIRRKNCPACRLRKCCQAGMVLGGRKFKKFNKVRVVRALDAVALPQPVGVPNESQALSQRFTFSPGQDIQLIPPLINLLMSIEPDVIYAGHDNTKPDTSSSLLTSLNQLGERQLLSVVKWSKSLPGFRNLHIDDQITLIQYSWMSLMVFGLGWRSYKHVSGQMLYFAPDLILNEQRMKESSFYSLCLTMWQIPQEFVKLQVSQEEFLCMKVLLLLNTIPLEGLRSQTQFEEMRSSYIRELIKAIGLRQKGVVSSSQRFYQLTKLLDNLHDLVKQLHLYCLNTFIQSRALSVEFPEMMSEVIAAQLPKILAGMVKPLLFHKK
Sequence of Estrogen receptor (Homo sapiens) (P03372 whole entry, looked up): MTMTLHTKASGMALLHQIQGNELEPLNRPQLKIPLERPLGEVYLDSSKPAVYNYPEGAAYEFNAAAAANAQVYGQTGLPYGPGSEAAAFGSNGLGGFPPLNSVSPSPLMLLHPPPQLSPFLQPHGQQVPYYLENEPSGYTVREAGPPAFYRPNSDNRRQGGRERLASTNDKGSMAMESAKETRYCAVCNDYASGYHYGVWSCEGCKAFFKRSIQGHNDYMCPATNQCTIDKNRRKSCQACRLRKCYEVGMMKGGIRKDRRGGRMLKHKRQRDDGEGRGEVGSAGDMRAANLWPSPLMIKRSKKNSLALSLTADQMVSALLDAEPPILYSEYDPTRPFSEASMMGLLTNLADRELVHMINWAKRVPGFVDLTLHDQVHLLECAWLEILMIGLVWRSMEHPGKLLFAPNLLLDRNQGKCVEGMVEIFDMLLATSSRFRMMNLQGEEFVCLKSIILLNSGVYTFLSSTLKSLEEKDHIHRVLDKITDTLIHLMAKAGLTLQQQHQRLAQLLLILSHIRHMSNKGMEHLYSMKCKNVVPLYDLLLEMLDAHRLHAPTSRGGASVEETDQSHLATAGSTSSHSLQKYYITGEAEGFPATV
Sequence of Thyrotropin-releasing hormone receptor (Homo sapiens) (P34981 whole entry, looked up): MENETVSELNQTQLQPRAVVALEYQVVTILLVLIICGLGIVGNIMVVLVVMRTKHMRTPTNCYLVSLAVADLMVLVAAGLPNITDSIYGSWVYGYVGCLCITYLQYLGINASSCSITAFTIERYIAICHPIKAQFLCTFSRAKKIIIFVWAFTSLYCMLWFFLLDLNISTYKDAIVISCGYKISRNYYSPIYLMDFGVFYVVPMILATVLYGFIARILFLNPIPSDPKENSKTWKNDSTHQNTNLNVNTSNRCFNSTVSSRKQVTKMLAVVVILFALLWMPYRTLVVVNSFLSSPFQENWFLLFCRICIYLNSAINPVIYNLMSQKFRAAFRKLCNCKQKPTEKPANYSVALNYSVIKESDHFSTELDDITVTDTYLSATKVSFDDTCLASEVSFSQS
Sequence of Thyrotropin receptor (Homo sapiens) (P16473 whole entry, looked up): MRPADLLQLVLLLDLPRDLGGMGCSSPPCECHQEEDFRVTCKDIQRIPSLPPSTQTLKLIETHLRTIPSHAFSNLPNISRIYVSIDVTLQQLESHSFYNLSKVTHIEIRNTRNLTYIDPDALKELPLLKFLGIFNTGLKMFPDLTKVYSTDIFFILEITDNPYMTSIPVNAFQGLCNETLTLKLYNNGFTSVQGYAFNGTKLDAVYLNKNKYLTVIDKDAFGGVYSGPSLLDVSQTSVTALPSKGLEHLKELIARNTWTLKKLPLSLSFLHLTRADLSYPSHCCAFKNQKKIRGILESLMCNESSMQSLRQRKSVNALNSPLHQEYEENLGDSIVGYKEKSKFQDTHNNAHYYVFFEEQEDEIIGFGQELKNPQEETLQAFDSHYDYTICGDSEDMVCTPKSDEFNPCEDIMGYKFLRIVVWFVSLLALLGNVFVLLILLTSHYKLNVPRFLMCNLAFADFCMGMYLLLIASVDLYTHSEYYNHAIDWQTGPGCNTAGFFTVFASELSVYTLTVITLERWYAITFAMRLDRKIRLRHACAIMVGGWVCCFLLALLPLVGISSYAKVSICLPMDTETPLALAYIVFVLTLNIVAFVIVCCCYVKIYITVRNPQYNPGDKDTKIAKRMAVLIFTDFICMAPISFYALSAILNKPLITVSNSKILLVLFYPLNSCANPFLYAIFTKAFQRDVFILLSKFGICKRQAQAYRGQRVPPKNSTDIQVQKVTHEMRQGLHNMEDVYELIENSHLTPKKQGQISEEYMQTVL

CCCCCCCCCCCCCC[n+]1ccccc1
inactive: Potency [4] | outcome [5] | Potency [6]
active: Potency [1] 3.06 µM | Potency [2] 30.6 µM | Potency [3] 61.1 µM | Potency [7] 54.5 µM | Potency [8] 54.5 µM | Potency [9] 54.9 µM | Potency [10] 8.63 µM

CC=O
active: Potency [1] 1.28 µM | Potency [2] 57 µM | Potency [3] 57 µM | Potency [7] 10.1 µM | Potency [8] 32 µM | Potency [11] 45.3 µM | Potency [9] 25.7 µM | Potency [12] 28.8 µM | Potency [10] 5.7 µM
inactive: Potency [4] | outcome [5] | Potency [6]

SCCCCCCCCS
inactive: Potency [1] | Potency [2] | Potency [3] | outcome [5] | Potency [6] | Potency [7] | outcome [13] | Potency [14] | Potency [8] | Potency [11] | Potency [9] | Potency [12] | Potency [15] | Potency [16] | Potency [17] | Potency [18]

CCN(CC)CCCN(c1ccccc1)C1Cc2ccccc2C1
active: Potency [1] 29.8 µM | Potency [2] 11.9 µM | Potency [10] 23.7 µM
inactive: Potency [4] | outcome [5] | Potency [6] | Potency [7] | outcome [13] | Potency [14] | Potency [9] | Potency [12] | Potency [15] | Potency [18]

CCOC(=O)CN
inactive: Potency [1] | Potency [2] | Potency [3] | outcome [5] | Potency [6] | Potency [7] | outcome [13] | Potency [14] | Potency [8] | Potency [11] | Potency [9] | Potency [12] | Potency [15] | Potency [18]

COc1cc(C(C)C)c2c(c1)S(=O)(=O)N(COc1cc(=O)n3cccc(OCCN4CCCCC4)c3n1)C2=O
inactive: activity change, negative = cytotoxicity [1] 0.166% [at 19 µM] | activation [19] -1.84% [at 19 µM] | activity change, negative = cytotoxicity [3] -17.6% [at 19 µM] | activation [4] -2.57% [at 19 µM] | cAMP activity change [5] 5.85% [at 18.9 µM] | activity change, negative = inhibition [6] -0.822% [at 19 µM] | activation [13] 8.35% [at 19 µM] | activity change, negative = cytotoxicity [11] 20.1% [at 19 µM] | viability change, negative = cytotoxic [9] 14.4% [at 15.8 µM] | activity change, negative = cytotoxicity [12] 15.8% [at 15.8 µM] | activation [15] -2.24% [at 15.8 µM] | activity, negative = inhibition [16] 0.273% [at 10.5 µM] | activation [17] -1.34% [at 11.8 µM] | caspase activation [18] 0.878% [at 19 µM]

CCN=C1C=CC(=C(c2ccc(N(CC)CC)cc2)c2ccc(N(CC)CC)cc2)c2ccccc21
inactive: Potency [19] | Potency [4] | Potency [17] | Potency [18]
active: Potency [1] 2.16 µM | Potency [3] 21.6 µM | Potency [7] 9.63 µM | Potency [9] 27.4 µM | Potency [12] 24.4 µM

CCc1cccc(CC)c1NC(=O)C(=O)O
inactive: Potency [1] | Potency [19] | Potency [3] | Potency [4] | outcome [5] | Potency [6] | Potency [7] | outcome [13] | Potency [14] | Potency [8] | Potency [11] | Potency [9] | Potency [12] | Potency [15] | Potency [16] | Potency [17] | Potency [10] | Potency [18]

CCCC(CC)CCCCCCCN (stereo unspecified)
active: Potency [1] 62.6 µM | Potency [11] 28 µM
inactive: Potency [3] | Potency [4] | outcome [5] | Potency [6] | Potency [7] | outcome [13] | Potency [14] | Potency [8] | Potency [9] | Potency [12] | Potency [15] | Potency [16] | Potency [17] | Potency [10] | Potency [18]

CCCC(C)CCC(C)=O (stereo unspecified)
inactive: Potency [1] | Potency [19] | Potency [3] | outcome [5] | Potency [6] | Potency [7] | outcome [13] | Potency [14] | Potency [8] | Potency [11] | Potency [9] | Potency [12] | Potency [15] | Potency [16] | Potency [17] | Potency [10] | Potency [18]

CCNc1nc(NC(C)CC)nc(OC)n1 (stereo unspecified)
inactive: Potency [1] | Potency [3] | outcome [5] | Potency [6] | Potency [7] | outcome [13] | Potency [8] | Potency [11] | Potency [9] | Potency [12] | Potency [15] | Potency [16] | Potency [17] | Potency [10] | Potency [18]

O=C(O)c1cccc(Cl)n1
inactive: Potency [1] | Potency [19] | Potency [3] | outcome [5] | Potency [6] | Potency [7] | outcome [13] | Potency [14] | Potency [8] | Potency [11] | Potency [9] | Potency [12] | Potency [15] | Potency [16] | Potency [10] | Potency [18]

CCOC(=O)CC(C)O (stereo unspecified)
inactive: Potency [1] | Potency [19] | Potency [3] | outcome [5] | Potency [6] | Potency [7] | outcome [13] | Potency [14] | Potency [8] | Potency [9] | Potency [12] | Potency [15] | Potency [10] | Potency [18]

CCN1CCN(c2cc(-c3ccc(F)cc3)c3c(n2)CCCCCC3)CC1
inactive: activity change, negative = cytotoxicity [1] -1.28% [at 19 µM] | activation [19] -0.375% [at 19 µM] | activity change, negative = cytotoxicity [3] -0.898% [at 19 µM] | cAMP activity change [5] 2.43% [at 18.9 µM] | activity change, negative = cytotoxicity [7] -2.28% [at 19 µM] | activation [13] -3.65% [at 19 µM] | activity change, negative = inhibition [14] -13.2% [at 18.9 µM] | activity change, negative = cytotoxicity [8] 1.1% [at 18.9 µM] | activity change, negative = cytotoxicity [11] 2.26% [at 19 µM] | viability change, negative = cytotoxic [9] 0.113% [at 15.8 µM] | activity change, negative = cytotoxicity [12] -0.583% [at 15.8 µM] | activation [15] -2.06% [at 15.8 µM] | activity, negative = inhibition [16] 1.24% [at 10.5 µM] | activation [17] 0.262% [at 11.8 µM] | activity change, negative = cytotoxicity [10] 0.184% [at 19 µM] | caspase activation [18] 0.316% [at 19 µM]
